An excerpt weighted towards active compounds, which were near 2.7% of everything screened.
PfGluPho inh: PfG6PD (Plasmodium falciparum) enzyme inhibition. PfGluPho enzyme, NADPH resazurin-diaphorase fluorescence. inhibition, % at 20 µM. 0.78% of 350,000 active. AID 504690;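 active = inhibition reaching at least a set limit at 20 µM in the primary screen, cut at about 59% in these data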;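 note: 0% = DMSO wells with substrate and 100% = DMSO wells lacking glucose-6-phosphate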
FAS-TE inh: inhibitors of human fatty acid synthase thioesterase domain; P49327; recombinant FAS-TE, OMFH fluorogenic substrate, fluorescence endpoint; inhibition, % at 15 µM; 0.67% of 360,000 active;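 active = compounds whose normalised, plate-corrected inhibition of enzyme fluorescence in the single-dose primary screen is 50% or more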;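 note: 0% = DMSO with enzyme and 100% = substrate without enzyme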
KLK7 zymogen act: activates the human kallikrein-7 zymogen | purified proKLK7, EDANS-DABCYL substrate fluorescence; 100% is mature enzyme control, 0% vehicle | activation, % at 7 µM | 0.9% of 370,000 active;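 active = activation above the mean of all tested compounds plus 3 SD, computed per campaign excluding outliers beyond control limits, cut at about 13% in these data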
Target sequence (P49862 whole entry, looked up): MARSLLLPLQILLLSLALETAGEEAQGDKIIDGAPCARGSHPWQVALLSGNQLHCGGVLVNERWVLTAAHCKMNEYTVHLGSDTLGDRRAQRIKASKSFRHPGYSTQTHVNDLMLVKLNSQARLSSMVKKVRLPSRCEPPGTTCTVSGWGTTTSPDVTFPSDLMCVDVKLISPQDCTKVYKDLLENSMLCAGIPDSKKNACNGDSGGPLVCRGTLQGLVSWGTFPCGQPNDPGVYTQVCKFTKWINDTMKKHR
Neddyl block: blocks human cullin neddylation; P61081+Q13564; TR-FRET cullin neddylation, biochemical; calls only at 25 µM; 0.58% of 360,000 active; AID 651699; in the data active = inhibition above about 36%
KLK7 act conf: proKLK7 activation, confirmation | shares compounds with KLK7 zymogen act | purified proKLK7, EDANS-DABCYL substrate fluorescence; scaled: vehicle 0, mature enzyme 100 | activation, % at 7 µM | 68% of 3,200 active;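 active = activation, as change over the incubation, above the mean of all tested compounds plus 3 SD, cut at about 13% in these data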
EDANS interfere: fluorescence interference counter-screen for KLK7 activators; activation, % at 7 µM; 80% of 3,200 active; shares compounds with KLK7 zymogen act; EDANS-DABCYL substrate fluorescence interference, no enzyme, 4 h; solvent 0%, active enzyme control 100%; AID 686952;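 active = activation above the all-compound mean plus 3 SD, ignoring values outside control-based bounds, cut at about 4.8% in these data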;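 note: value is the 4 h activation minus the activation read at time zero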
* = called active by the depositor; i = inactive; . = not tested or not shown.

SMILES	PfGluPho inh	FAS-TE inh	KLK7 zymogen act	Neddyl block	KLK7 act conf	EDANS interfere
CN(C)S(=O)(=O)c1cccc(-c2cn3cccnc3n2)c1	9.8	-1.6	38.9*	.	56.9*	61.7*
Cn1c(SCC(=O)Nc2ccccc2-c2ccccc2)nnc1-c1ccccc1	.	.	0.3	.	.	.
OC(c1ccc(F)c(F)c1)c1nc(-c2cccc(F)c2)cs1 (stereo unspecified)	.	21.5	0.8	i	.	.
O=C(Nc1ccc2nc(-c3ccccn3)c(-c3ccccn3)nc2c1)N1CCOCC1	6.4	-4.6	36.2*	.	69.9*	65.6*
CN1CCN(c2ccc(-c3ccc4ccccc4n3)cc2)CC1	-5.4	-0.3	28.3*	.	-4.3	-10.1
COc1ccc(/C=C/c2cc(C(=O)O)c3ccccc3n2)cc1	40.5	-6.3	12.8*	.	72.3*	72.2*
CCOC(=O)N1CCN(C(=O)Nc2ccc3nc(C)c(C)nc3c2)CC1	-6.1	-7.8	15.8*	.	38.5*	32.9*
O=C(O)CCC(=O)N1CCN(c2nc(-c3ccccc3)c3ccccc3n2)CC1	-10.1	-7.5	31.7*	.	7.5	8.6*
CCOC(=O)C1=C(C)OC(=Cc2ccccc2)C1=O	3.3	-8.9	1.5	i	.	.
CCOc1ccc(S(=O)(=O)N2CCN(C(=O)Cc3ccc(S(=O)(=O)N4CCOCC4)s3)CC2)cc1	-5.4	23.3	-0.2	i	.	.
CC[n+]1c(/C=C2/C=C(C)CC(C)(C)C2)sc2ccc(OC)cc21	45.4	-27.0	-0.1	i	.	.
Cc1cc(C)c2cc3c(N)c(C(=O)N4CCOCC4)sc3nc2c1	26.1	-3.2	18.6*	i	-8.8	-7.7
COc1ccc2nccc(C(N)=O)c2c1	-0.2	-4.9	12.8*	.	26.2*	26.4*
CC1CCN(c2ccc(C(=O)O)cc2NS(=O)(=O)c2ccccc2)CC1	.	.	0.2	.	.	.
Cc1coc2c(C)c3oc(=O)c(CCC(=O)N[C@@H](C)C(=O)N[C@@H](Cc4ccccc4)C(=O)O)c(C)c3cc12	-24.5	-3.3	22.6*	.	41.0*	36.5*
CCc1cc2c(nc1CC)CCCN2CCOC	.	.	28.6*	.	-9.7	-9.5
O=C(c1cnn2c(C(F)(F)F)cc(-c3ccccc3)nc12)N1CCCc2ccccc21	-8.4	-8.4	0.2	i	.	.
CCOc1ccc(Oc2ccccc2NC(=O)CCc2nc3ccccc3c(=O)[nH]2)cc1	8.2	1.9	-0.2	i	.	.
CCc1nnc(NC(=O)CSc2nc(C)cc(C)c2C#N)s1	-3.5	13.7	13.7*	i	81.9*	80.1*
Nc1c(C(=O)N2CCOCC2)sc2nc3c(cc12)CCCC3	28.8	-1.4	-0.1	i	.	.
Cc1noc(C)c1C(C)C1=CCCCC1 (stereo unspecified)	.	.	-0.3	.	.	.
CN1CCC[C@H]1CCNc1ccc2c(=O)c3ccccc3n(C)c2c1	54.1	-3.7	48.9*	.	84.0*	80.0*
CCN(CC)CCCNC(=O)c1oc(=O)c2ccccc2c1-c1ccc(C)cc1	.	.	0.3	.	.	.
O=C(COC(=O)c1cc(Cl)ccc1O)NNC(=O)c1ccc([N+](=O)[O-])cc1	-31.6	2.6	98.9*	i	159.7*	155.2*
C[C@@H]1CN([C@H](C)CO)C(=O)CCCn2nncc2CO[C@H]1CN(C)C(=O)c1ccncc1	1.8	-0.2	-0.8	i	.	.
SMILES	PfGluPho inh	FAS-TE inh	KLK7 zymogen act	Neddyl block	KLK7 act conf	EDANS interfere
C=CCn1c(SCC(=O)Nc2ccc(-c3nc4ccc(C)cc4s3)cc2)nnc1-c1ccccc1	-2.8	-1.3	26.0*	.	66.8*	67.2*
CC(=O)NC(C)(c1ccccc1)c1nc(-c2cccc3cccnc23)cs1 (stereo unspecified)	.	1.8	0.7	i	.	.
COC(=O)Nc1c(-c2ccccc2)nc2ccccn12	-1.4	-11.8	0.7	.	.	.
Cc1c(O)ccc2c(CN3CCOCC3)cc(=O)oc12	4.2	-5.7	41.2*	.	65.1*	67.2*
CCOc1ccc(-c2cc(C(=O)O)c3ccccc3n2)cc1	-14.7	-3.4	33.4*	.	60.2*	68.7*
COc1c2ccoc2nc2c(OC)c(OCC(O)C(C)(C)O)ccc12 (stereo unspecified)	-5.5	-7.2	21.8*	.	40.8*	38.9*
O=C(OC12CCCN(C1)/C(=C/c1ccncc1)C2)c1ccc(Cl)cc1 (stereo unspecified)	.	.	-0.2	.	.	.
CC(C)(C)OC(=O)N1CC=C2C(C#N)=C(N)C(C#N)(C#N)[C@H](c3cccnc3)[C@H]2C1	-4.6	-9.4	18.5*	i	37.4*	34.2*
COc1ccc2c(c1)CCCN2C(=O)C1CCCN(S(=O)(=O)c2cccc3cccnc23)C1 (stereo unspecified)	.	.	0.4	.	.	.
Brc1ccc(-c2cn3cccnc3n2)cc1	17.8	1.8	23.9*	.	23.0*	26.9*
COc1ccc(/C(C)=N\NC(=O)c2ccco2)cc1	.	.	0.1	.	.	.
O=C(O)c1ccccc1Nc1cc(Cl)c2nonc2c1[N+](=O)[O-]	-4.5	29.0	-0.2	i	.	.
O=C(N/N=C/c1ccccc1Br)c1ccc(CSc2cccc3cccnc23)cc1	10.4	42.5	-0.9	i	.	.
CC(C)(C)N1Cc2nnn(Cc3ccccc3)c2-c2cc(N3CCCC3)ccc2S1(=O)=O	.	.	-5.1	.	.	.
C[C@H]1CN([C@@H](C)CO)C(=O)c2cccc(NC(=O)Nc3ccc(C(F)(F)F)cc3)c2O[C@@H]1CN(C)S(=O)(=O)c1ccccc1	16.4	36.1	-0.1	i	.	.
Cc1cc(=O)oc2cc(O)ccc12	-18.7	-7.1	99.5*	.	62.6*	64.0*
O=c1c2ccccc2c(/C=N/c2n[nH]c(CCCO)n2)c(O)n1-c1ccccc1Cl	5.8	-17.5	27.2*	i	4.7	5.8*
CCOC(=O)Cc1c(C)c2c(O)cc(O)cc2oc1=O	-19.2	-8.1	75.9*	.	62.3*	64.5*
Cc1cc(C)cc(C(=O)OCCN2CCN(C3CN(Cc4cn(Cc5ccccc5F)nn4)S(=O)(=O)C3)CC2)c1 (stereo unspecified)	.	.	0.4	.	.	.
Cc1cc(C(=O)O[C@@H]2CCC[C@]3(C(=O)N(Cc4ccccc4)c4ccccc43)[C@H]2NC(=O)CCc2ccccc2)no1	.	.	0.1	.	.	.
CCOC(=O)C1CCN(C(=O)c2cc3c(=O)n4ccccc4nc3n2C)CC1	-7.3	-9.2	78.0*	.	64.1*	64.2*
COc1ccc(-c2cc3nc[nH]c(=O)c3s2)cc1	-8.9	-5.7	41.1*	i	-5.9	15.2*
CCOc1ccc(-c2cc(C(=O)NCCCN3CCN(CC)CC3)c3ccccc3n2)cc1	0.1	-5.6	56.9*	.	-17.0	-20.4
COc1ccc(-c2cc3nc(CCl)[nH]c(=O)c3s2)cc1	0.9	-2.7	19.2*	i	3.1	3.5
CC1CN(C(=O)c2cc3c(=O)n4ccccc4nc3n2C)CC(C)O1 (stereo unspecified)	-8.9	-6.6	79.1*	.	75.2*	70.7*
O=c1c(-c2ccccc2)coc2c(CN3CCCCC3)c(O)ccc12	-11.6	-4.8	37.7*	.	64.6*	63.0*
Cc1ccc(-n2c(SCC(=O)Nc3ccccc3-c3ccccc3)nnc2-c2cnccn2)cc1	.	.	0.8	.	.	.

Source: PubChem BioAssay (several laboratories)
